# TSHR antagonist: Antagonists of the Thyroid Stimulating Hormone Receptor: HTS campaign | Thyrotropin receptor (Homo sapiens), P16473 | 0.2% of 330,000 active | AID 504810, 2011 | activity change, negative = inhibition, % at 11.5 µM | TSHR-expressing cells, TSH-stimulated cAMP HTRF, 2 h; stronger effect = lower value;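 active = activity change below a set negative limit, meaning inhibition stronger than a set level, cut at about -70% in these data; inconclusive = activity change between two set negative limits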
# Target sequence (P16473 whole entry, looked up): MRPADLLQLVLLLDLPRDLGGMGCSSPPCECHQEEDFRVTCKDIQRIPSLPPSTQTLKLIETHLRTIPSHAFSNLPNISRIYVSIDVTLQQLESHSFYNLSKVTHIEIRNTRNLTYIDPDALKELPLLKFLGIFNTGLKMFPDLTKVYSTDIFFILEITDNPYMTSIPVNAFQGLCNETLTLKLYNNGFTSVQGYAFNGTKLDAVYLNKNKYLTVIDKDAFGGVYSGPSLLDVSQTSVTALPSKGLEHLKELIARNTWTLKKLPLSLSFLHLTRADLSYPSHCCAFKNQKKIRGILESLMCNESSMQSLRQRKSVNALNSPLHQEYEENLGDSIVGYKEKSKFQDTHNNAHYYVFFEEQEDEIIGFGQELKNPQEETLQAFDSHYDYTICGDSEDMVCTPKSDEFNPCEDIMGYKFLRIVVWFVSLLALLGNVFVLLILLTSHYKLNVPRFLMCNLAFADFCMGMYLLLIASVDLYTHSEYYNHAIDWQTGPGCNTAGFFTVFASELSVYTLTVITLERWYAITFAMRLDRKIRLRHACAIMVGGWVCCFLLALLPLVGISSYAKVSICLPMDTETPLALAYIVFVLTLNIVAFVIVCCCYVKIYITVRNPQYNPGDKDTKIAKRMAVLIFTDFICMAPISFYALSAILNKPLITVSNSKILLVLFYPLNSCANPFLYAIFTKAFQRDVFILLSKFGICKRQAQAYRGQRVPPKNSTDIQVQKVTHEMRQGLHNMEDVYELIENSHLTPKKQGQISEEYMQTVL
#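 Competitive HTRF cAMP read-out (cryptate anti-cAMP antibody, cAMP-d2; 30 min, room temperature) in freshly harvested TSHR cells. Compounds added before TSH at EC80 (4nM final), followed by 2 hours' incubation at 37 deg C.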
# Gal4-VP16 FLuc: VP16 counterscreen qHTS for inhibitors of ROR gamma transcriptional activity; AID 2546, 2010; 3.5% of 310,000 active; Drosophila S2 Gal4-VP16 UAS-luciferase, luminescence, 20 h; Potency, µM (doses to about 53.6 µM), usual class: inhibitors;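 also: Gal4-VP16 expression switched on by copper sulfate through the metallothionein promoter; nearly all actives have a fitted effect of over 50% in size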
# ELG1 DNA repair: qHTS screen for small molecules that inhibit ELG1-dependent DNA repair in human embryonic kidney (HEK293T) cells expressing luciferase-tagged ELG1 | HEK293T ELG1-luciferase reporter, luminescence, 16 h; DNA damage induced by 5-fluorouridine | Potency, µM (titrated, usually from 46.1 µM), usual class: inhibitors | 2.3% of 330,000 active | AID 504467, 2011; also: nearly all actives have a fitted effect of over 55% in size
#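 Overnight (16 hr) co-exposure of 2,000 cells/well to 5-fluorouridine and compound at 37 °C preceded detection. Luciferase was quantified via ONE-Glo luminescence; loss of signal denotes inhibition.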
# FBPA coupling cs: qHTS Assay for Inhibitors of Fructose-1,6-bisphosphate Aldolase from Giardia Lamblia: Coupling assay counterscreen. coupling enzyme system counterscreen, AmpLite Red fluorescence. activity change, negative = inhibition, % at 58.2 µM, hits read low. 0.67% of 290,000 active; in the data active = activity change below about -30%
#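 Compounds tested against the coupling enzymes alone at 57.5 uM final; readout was AmpLite Red fluorescence (525/598 nm) after 20 min at RT.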
# RORgamma inh: qHTS for inhibitors of ROR gamma transcriptional activity; Nuclear receptor ROR-gamma (Mus musculus), P51450; Potency, µM (highest dose often 53.6 µM), most hits filed as inhibitors; Drosophila S2 Gal4-RORgamma UAS-luciferase reporter, 20 h; 5.4% of 310,000 active; also: nearly all actives have a fitted effect of over 60% in size
#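 Read-out: Photinus luciferase luminescence; inhibitors lower reporter signal. Insect Schneider cells with Gal4-ROR gamma fusion under metallothionein promoter, UAS reporter; 700 uM final copper sulfate induction, 20 hr, ambient temperature.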
# Numbers stand for hits; n = inactive; u = inconclusive; x = not tested or not shown; [ ] = dose if it differs, or a comment. A selection: hits, their analogues and other compounds. The true share with any hit is near 8%. Unless noted, calls follow the shape of the dose curve; as a rule, active = well fitted curve in the direction sought with a large enough effect; inconclusive = small, poorly fitted or top-dose-only effect, or another doubt; inactive = no such curve, though single readings can be large; an effect the other way counts as inactive or inconclusive.
SMILES,TSHR antagonist,Gal4-VP16 FLuc,ELG1 DNA repair,FBPA coupling cs,RORgamma inh
Cc1ccc(S(=O)(=O)/N=C2/C=C(Sc3ncn[nH]3)C(=O)c3ccccc32)c(C)c1,n,5.01µM,20.6µM,-62.7,11.2µM
O=C(CSc1nnc(-c2ccc(Br)cc2)o1)N1CCN(C(=O)c2ccco2)CC1,n,n,23µM,n,n
CC(C)Oc1ccc(C(=O)Nc2nc3ccccc3[nH]2)cc1,n,2.8µM,u,n,1.1µM
COc1ccc(OC)c(NC(=O)C(=O)NNC(=O)C23CC4CC(CC(C4)C2)C3)c1,n,u,29µM,n,2.5µM
CC(=O)c1cccc(NC(=S)NC2CCCCC2)c1,n,u,n,n,10µM
CCOC(=O)C1C(C(=O)OC)=C(c2ccc(F)cc2)c2ccccc2N1S(=O)(=O)C(F)(F)F (stereo not given),n,n,u,n,n
Cc1ccc(-n2c(C)nnc2SCC(=O)N2CCc3ccccc3C2)cc1,n,n,n,n,n
O=C(CN1CCCCC1)Nc1ccc(N2CCCCCC2)cc1,n,n,n,n,n
Cc1c(Cl)cccc1NC(=S)NCCc1ccc(S(N)(=O)=O)cc1,n,n,n,n,n
Cc1cc(/C=N/NC(N)=S)c(C)n1-c1ccc(Cl)cc1,n,1.1µM,n,n,0.45µM
NC(=O)COc1ccc(C(=O)/C=C2/C(=O)Nc3ccccc32)cc1,n,u,n,n,7.9µM
CNC(=S)N/N=C/c1ccc2c(c1)OCCO2,n,0.63µM,u,n,u
COc1cccc(-c2noc(CCC(=O)N3CCN(c4cc(C)ccc4C)CC3)n2)c1,n,x,u,x,x
O=S(=O)(c1cccc(Br)c1)N1CCN(CCc2ccccc2)CC1,n,n,u,n,n
S=C(NCc1ccco1)Nc1cccc(Cl)c1,n,7.08µM,n,n,1.78µM
Cc1nn(Cc2ccc(C(=O)Nc3ccc(C(=O)OC(C)C)cc3)o2)c(C)c1Cl,n,n,18.4µM,n,1.58µM
CC(C)Cn1c(N)c(C(=O)COC(=O)c2ccccc2Cl)c(=O)n(C)c1=O,n,n,u,n,u
COc1cc2cc(CN(Cc3nnnn3Cc3ccco3)C3CCCCC3)c(=O)[nH]c2cc1OC,n,n,n,-33,n
Cc1ccc(Nc2nc(N3CCN(C)CC3)nc(N)c2[N+](=O)[O-])cc1C,n,u,8.2µM,n,n
CCOC(=O)Cc1nn(Cc2nc(-c3ccc(C#N)cc3)cs2)c(=O)c2ccccc12,n,n,10µM,n,n
Cc1ccccc1-c1cc(C(=O)Nc2sc(C(=O)OC(C)C)c(C)c2C#N)c2ccccc2n1,n,u,23µM,n,u
C=CCn1c(-c2cccnc2)n[nH]c1=S,n,n,n,n,n
Cc1ccc(/C=C/C(=O)c2c(C)nc3ccccn23)cc1,n,u,u,n,14.1µM
CCOC(=O)CC1COCCN1C(=O)c1cc(COc2ccc(F)cc2Cl)on1 (stereo not given),n,n,n,x,u
CC12CC3CC(C)(C1)CC(C(=O)NNC(=O)c1ccncc1)(C3)C2,n,n,n,n,n
SMILES,TSHR antagonist,Gal4-VP16 FLuc,ELG1 DNA repair,FBPA coupling cs,RORgamma inh
CCc1ccc(NS(=O)(=O)c2ccc(C)c(C(=O)N3CCOCC3)c2)cc1,n,n,n,x,n
O=C(CSc1ncnc2scc(-c3ccc(Cl)cc3)c12)NCc1ccc2c(c1)OCO2,n,n,u,-33,n
CC(c1n[nH]c(=S)n1-c1ccc(Cl)cc1)N(C)C (stereo not given),n,n,n,n,12.6µM
O=C(NNC(=O)c1ccccc1O)c1ccc(Cl)c(S(=O)(=O)N2CCCCC2)c1,n,x,n,x,x
Cc1cccc(OCC(=O)Nc2nc3ccc([N+](=O)[O-])cc3s2)c1C,-76,n,n,n,n
CC(C)Cc1ccc(C(C)C(=O)Nc2nccs2)cc1 (stereo not given),n,u,n,n,13µM
COc1ccc(CNCc2cccc3ccccc23)cc1,n,n,n,n,n
CCOC(=O)N/N=C1/C[C@@H](O)[C@@H](O)[C@@H]2[C@@H]3C(=O)N([C@@H](C)c4ccccc4)C(=O)[C@H]3CC[C@@H]12,x,n[10 µM],x,n,n[10 µM]
COc1ccccc1OCC(=O)N/N=C/c1cccc2cccnc12,n,u,n,x,17.8µM
CO[C@H]1COC(=O)C/C=C\[C@H](C)[C@@H](OC)COC(=O)[C@H](Cc2ccccc2)NC(=O)C/C=C\[C@@H]1C,x,n[10 µM],x,n,n[10 µM]
COc1cccc2c1C(=O)c1c(O)c3c(c(O)c1C2=O)C[C@@](O)(C(=O)CO)C[C@@H]3O[C@H]1C[C@H](N)[C@H](O)[C@H](C)O1,n,5.6µM,u,-40,3.5µM
CCc1cccc(C)c1NC(=S)NCC1CCN(c2ccc(OC)cc2)C1 (stereo not given),n,7.08µM,u,n,6.31µM
C=C1C(=O)O[C@@H]2C3OC3(C)CC/C=C(\C)CC[C@@H]12 (stereo not given in full),x,28.2µM,x,n,u
CC[C@H](C)[C@H](NC(=O)[C@H](Cc1ccc(O)cc1)NC(=O)[C@H](Cc1cnc[nH]1)NC(=O)[C@H](CCCNC(=N)N)NC(=O)[C@H](CC(C)C)NC(=O)[C@H](C)NC(=O)[C@H](CO)NC(=O)[C@H](Cc1ccc(O)cc1)NC(=O)[C@H](Cc1ccc(O)cc1)NC(=O)[C@H](CCCNC(=N)N)NC(=O)[C@H](C)NC(=O)[C@H](CCSC)NC(=O)[C@H](CC(=O)O)NC(=O)[C@H](CCC(=O)O)NC(=O)[C@H](C)NC(=O)[C@@H]1CCCN1C(=O)[C@H](C)NC(=O)[C@H](CC(=O)O)NC(=O)[C@H](CCC(=O)O)NC(=O)CNC(=O)[C@@H]1CCCN1C(=O)[C@H](CC(N)=O)NC(=O)[C@H](CC(=O)O)NC(=O)[C@@H]1CCCN1C(=O)[C@H](CCCCN)NC(=O)[C@H](CO)NC(=O)[C@@H]1CCCN1C(=O)[C@@H](N)Cc1ccc(O)cc1)C(=O)N[C@@H](CC(N)=O)C(=O)N[C@@H](CC(C)C)C(=O)N[C@@H](CC(C)C)C(=O)N[C@H](C(=O)N[C@@H](CCCNC(=N)N)C(=O)N1CCC[C@H]1C(=O)N[C@@H](CCCNC(=N)N)C(=O)N[C@@H](Cc1ccc(O)cc1)C(N)=O)[C@@H](C)O,x,n,x,n,n
CCOc1ccc(OCC)c(NC(=O)CSc2nc3c(c(=O)n(C)c(=O)n3C)n2C(C)C)c1,n,n,12µM,n,n
O=C(CCc1cn(Cc2ccc(F)cc2)c2ccccc12)N1CCOCC1,n,u,n,n,n
CCN(CC(=O)NCCc1ccc(S(N)(=O)=O)cc1)Cc1nc2ccccc2c(=O)[nH]1,n,20µM,n,n,6.31µM
COCCCn1c(=S)[nH]c2ccc(N3CCOCC3)cc2c1=O,n,u,n,n,u
CC(=O)OCC(=O)[C@@]12OC(C)(C)O[C@@H]1C[C@H]1[C@H]3C[C@H](F)C4=CC(=O)C=C[C@@]4(C)[C@]3(F)[C@H](O)C[C@@]12C,x,n,x,n,n[2.98 µM]
O=C(CNC(=O)c1ccncc1)N/N=C/c1cc(Br)ccc1O,n,n,n,n,n[10 µM]
O=C(c1cc(-c2ccc3c(c2)OCO3)on1)N1CCCCC1,n,11.2µM,u,n,u
Cc1ccc(NC(=S)NC2CCCC2)cc1C,n,3.5µM,u,n,2.8µM
COc1cnc(-c2ccccc2)nc1Oc1ccc(C(C)(C)C)cc1,n,n,n,n,n
O=C1CC(Sc2nnnn2-c2ccccc2)C(=O)N1c1cccc(Cl)c1 (stereo not given),n,3.2µM,n,n,3.5µM
Cc1nc2c(-c3ccccc3)cnn2c(N)c1-c1ccccc1,n,u,u,n,0.794µM
O=C(CNS(=O)(=O)c1ccc(Br)s1)N1CCN(c2ccc(F)cc2)CC1,n,n,n,n,u
O=[N+]([O-])c1cccc(CSC2=NCCN2S(=O)(=O)c2ccccc2)c1,n,n,n,n,n
